Experimental data published in PubChem BioAssay (NCI).
The panel holds about 79,000 compounds, 15% with a hit somewhere; the sample as a whole holds those more often. Unmarked numbers belong to inactive results. No stated cut-off is given here; in the data, active means growth inhibition above about 70%; inactive means the rest. *1 amine or outer side, *2 acyl side, *3 side chain or, on linkers, in order; H or OH if unused. Where a SMILES comes first, the peptide text is derived from it. [ ]: non-standard residue; d: D form. X8 = C=CCC(O[*:1])C(=O)[*:2]; NMeV = CN[CH](C(=O)O)C(C)C; NMeA = CN[CH](C)C(=O)O; βAla = NCCC(=O)O

assay: NCI Yeast Anticancer Drug Screen. Data for the sgs1 mgt1 strain (AID 161);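 further: 0% = growth of cultures given vehicle only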; conditions: S. cerevisiae sgs1 mgt1 strain, at 50.0 µM, active compounds read high
In short: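 Inhibition of yeast growth, normalised to vehicle-treated controls, is reported for a strain bearing genetic alterations in DNA damage repair.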

Q: Which growth inhibition does the source give for `CCC1SCC(C)(C)NC1=O` (stereo not given) here?
A: -3.85%

Q: For `CCOc1ccccc1NC(=O)C(=O)c1c(O)c2ccc(O)cc2oc1=O`, which growth inhibition is on record?
A: 4.8%

Q: For `CC[N+](C)(C)c1ccc(/C=C(/C#N)C(=O)OC)cc1`, which growth inhibition is on record?
A: 12.8%

Q: For `Cc1c(O)c2ccc3ccccc3c2oc1=O`, which growth inhibition is on record?
A: -7.05%

Q: For `CCOC(=O)CCCOc1ccccc1`, which growth inhibition is on record?
A: -9.55%

Q: Which growth inhibition does the source give for `CSc1ncc(C#N)c2nc(-c3ccccc3)nn12` here?
A: 3.35%

Q: Which growth inhibition does the source give for `CCOc1ccc2nc(NC(=O)C(=O)C(C(=O)c3ccccc3-c3ccccc3)C3OC(=O)c4ccccc43)sc2c1` (stereo not given) here?
A: -19%

Q: Which growth inhibition does the source give for `CC12CC(=O)NC(=O)N1CCS2` (stereo not given) here?
A: -1.85%

Q: For `CCOC(=O)C(=O)/C(=C/N1CCNC1=S)C(=O)OCC`, which growth inhibition is on record?
A: -26.8%

Q: With `CC1(C)OC2C(C3N(c4ccccc4)CCN3c3ccccc3)OC(n3ccc(=O)[nH]c3=O)C2O1` (stereo not given) as the compound, how does the growth inhibition read?
A: -8.35%

Q: With `C=CCC1OC(=O)CCNC(=O)C(C)N(C)C(=O)C(C(C)C)N(C)C(=O)C(C(C)CC)NC(=O)C2CCCN2C1=O` (stereo not given) (cyclo([X8]PI[NMeV][NMeA][βAla]); configuration not given here) as the compound, how does the growth inhibition read?
A: 5.55%

Q: For `CC1N(/N=C/c2ccccc2)C(c2ccccc2)C(c2ccccc2)N1/N=C/c1ccccc1` (stereo not given), which growth inhibition is on record?
A: 17.2%

Q: Which growth inhibition does the source give for `ClCCOCc1ccc(Cl)cc1Cl` here?
A: 8.4%

Q: Which growth inhibition does the source give for `CCOC(=O)OC1CC2CC(OC(=O)OCC)c3cccc(Br)c3C2c2ccccc21` (stereo not given) here?
A: 18.8%

Q: Which growth inhibition does the source give for `Cc1ccc(C)c2c(CC(=O)O)c[nH]c12` here?
A: -5.9%

Q: With `S=C1SC(=Nc2ccccc2)C(=Nc2ccccc2)N1c1ccccc1` as the compound, how does the growth inhibition read?
A: 6.7%

Q: With `COc1ccc(NC(=O)C(=O)Cc2ccc([N+](=O)[O-])c([N+](=O)[O-])c2CC(=O)C(=O)Nc2ccc(OC)cc2OC)c(OC)c1` as the compound, how does the growth inhibition read?
A: -44%

Q: Which growth inhibition does the source give for `CCO/C(Cc1ccc(Cl)cc1)=N/NC(N)=S` here?
A: 24.9%

Q: For `O=c1[nH]c(-c2ccccc2)c(-c2ccccc2)nc1Cl`, which growth inhibition is on record?
A: 6.5%

Q: With `OC(c1ccccc1)(c1c2ccccc2cc2ccccc12)C1CCC1` (stereo not given) as the compound, how does the growth inhibition read?
A: 0.9%

Q: Which growth inhibition does the source give for `CNCCC(=O)c1ccccc1` here?
A: -14.4%

Q: With `NC(=O)c1nnc2c(F)cccc2c1N` as the compound, how does the growth inhibition read?
A: -15.3%

Q: With `CCc1nnc(N)o1` as the compound, how does the growth inhibition read?
A: 0.95%

Q: With `CC(C)CNC(=O)Nc1ccccc1C(F)(F)F` as the compound, how does the growth inhibition read?
A: -23.6%

Q: With `O=[N+]([O-])c1cccc(/C=N\O)c1` as the compound, how does the growth inhibition read?
A: -9.9%

Q: With `CCOC(=O)CNC(=O)C(Cc1cnc[nH]1)NC(=O)OCc1ccccc1` (stereo not given) as the compound, how does the growth inhibition read?
A: -8.6%

Q: Which growth inhibition does the source give for `Cc1cccnc1C` here?
A: -16.2%

Q: Which growth inhibition does the source give for `CCOC(=O)C(Cc1ccc(OCc2ccccc2)c(OCc2ccccc2)c1)(NC=O)C(=O)OCC` here?
A: 19.8%

Q: For `CC1(c2ccc(C(O)c3ccccc3)s2)OCCO1` (stereo not given), which growth inhibition is on record?
A: 10.9%

Q: For `CCOC(=O)c1ccc(NC(=O)c2ccc(Cl)cc2Cl)cc1`, which growth inhibition is on record?
A: 6.5%

Q: With `CCN(CC)CCC1CC/C(=C\c2ccc(OC)cc2)C1=O` (stereo not given) as the compound, how does the growth inhibition read?
A: 27.9%

Q: For `O=C(N/N=C\c1cccnc1)Nc1ccc(N=Nc2ccccc2)cc1`, which growth inhibition is on record?
A: -1.9%

Q: For `CCCCCC(=O)Nc1cc(N)cc(C(=O)O)c1`, which growth inhibition is on record?
A: 9.5%

Q: For `COc1ccc(/C=C2\CCC(CCN(C)C)(C3=CCCC3)C2=O)cc1` (stereo not given), which growth inhibition is on record?
A: 15%

Q: For `COC(=O)c1cc(OC)c2cccnc2c1Nc1ccccc1`, which growth inhibition is on record?
A: 9.25%

Q: For `N#CCC(=O)N1CCCC1`, which growth inhibition is on record?
A: -3.8%

Q: Which growth inhibition does the source give for `CC1(C2(C)Nc3ccccc3O2)Nc2ccccc2O1` (stereo not given) here?
A: 9.95%

Q: For `S=c1ncnc2cc3[nH][nH]cc3cc12`, which growth inhibition is on record?
A: -5.35%

Q: With `CCOc1cc2c(cc1C(C)c1ccc(OCc3ccccc3)c(OC)c1)OCO2` (stereo not given) as the compound, how does the growth inhibition read?
A: -5.35%

Q: Which growth inhibition does the source give for `CC1=C(C(=O)Nc2ccc([N+](=O)[O-])cc2)C(c2ccco2)C(C(=O)Nc2ccc([N+](=O)[O-])cc2)=C(C)N1` here?
A: 34.4%

assay: NCI Yeast Anticancer Drug Screen. Data for the cln2 rad14 strain (AID 165);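 further: 0% = growth equal to vehicle treated cultures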; conditions: S. cerevisiae cln2 rad14 strain, at 50.0 µM, active compounds read high
In short: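 Each compound was tested on cln2 rad14 yeast. Inhibition of growth was calculated against vehicle-exposed controls.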

Q: Which growth inhibition does the source give for `CCC1SCC(C)(C)NC1=O` (stereo not given) here?
A: -39.2%

Q: With `CCOc1ccccc1NC(=O)C(=O)c1c(O)c2ccc(O)cc2oc1=O` as the compound, how does the growth inhibition read?
A: 1.8%

Q: For `CC[N+](C)(C)c1ccc(/C=C(/C#N)C(=O)OC)cc1`, which growth inhibition is on record?
A: 11.2%

Q: For `Cc1c(O)c2ccc3ccccc3c2oc1=O`, which growth inhibition is on record?
A: -37.4%

Q: For `CCOC(=O)CCCOc1ccccc1`, which growth inhibition is on record?
A: 7.6%

Q: Which growth inhibition does the source give for `CSc1ncc(C#N)c2nc(-c3ccccc3)nn12` here?
A: 8.1%

Q: With `CCOc1ccc2nc(NC(=O)C(=O)C(C(=O)c3ccccc3-c3ccccc3)C3OC(=O)c4ccccc43)sc2c1` (stereo not given) as the compound, how does the growth inhibition read?
A: 23.1%

Q: For `CC12CC(=O)NC(=O)N1CCS2` (stereo not given), which growth inhibition is on record?
A: -20.7%

Q: For `CCOC(=O)C(=O)/C(=C/N1CCNC1=S)C(=O)OCC`, which growth inhibition is on record?
A: 32.4%

Q: With `CC1(C)OC2C(C3N(c4ccccc4)CCN3c3ccccc3)OC(n3ccc(=O)[nH]c3=O)C2O1` (stereo not given) as the compound, how does the growth inhibition read?
A: 14.1%

Q: For `C=CCC1OC(=O)CCNC(=O)C(C)N(C)C(=O)C(C(C)C)N(C)C(=O)C(C(C)CC)NC(=O)C2CCCN2C1=O` (stereo not given) (cyclo([X8]PI[NMeV][NMeA][βAla]); configuration not given here), which growth inhibition is on record?
A: 11.5%

Q: With `CC1N(/N=C/c2ccccc2)C(c2ccccc2)C(c2ccccc2)N1/N=C/c1ccccc1` (stereo not given) as the compound, how does the growth inhibition read?
A: 5.3%

Q: For `ClCCOCc1ccc(Cl)cc1Cl`, which growth inhibition is on record?
A: 0.7%

Q: Which growth inhibition does the source give for `CCOC(=O)OC1CC2CC(OC(=O)OCC)c3cccc(Br)c3C2c2ccccc21` (stereo not given) here?
A: 0.05%

Q: For `Cc1ccc(C)c2c(CC(=O)O)c[nH]c12`, which growth inhibition is on record?
A: -15.6%

Q: With `S=C1SC(=Nc2ccccc2)C(=Nc2ccccc2)N1c1ccccc1` as the compound, how does the growth inhibition read?
A: -37.1%

Q: With `COc1ccc(NC(=O)C(=O)Cc2ccc([N+](=O)[O-])c([N+](=O)[O-])c2CC(=O)C(=O)Nc2ccc(OC)cc2OC)c(OC)c1` as the compound, how does the growth inhibition read?
A: 17.8%

Q: With `CCO/C(Cc1ccc(Cl)cc1)=N/NC(N)=S` as the compound, how does the growth inhibition read?
A: 24.1%

Q: For `O=c1[nH]c(-c2ccccc2)c(-c2ccccc2)nc1Cl`, which growth inhibition is on record?
A: -11.7%

Q: With `OC(c1ccccc1)(c1c2ccccc2cc2ccccc12)C1CCC1` (stereo not given) as the compound, how does the growth inhibition read?
A: 9.75%

Q: With `CNCCC(=O)c1ccccc1` as the compound, how does the growth inhibition read?
A: -64.8%

Q: Which growth inhibition does the source give for `NC(=O)c1nnc2c(F)cccc2c1N` here?
A: -0.8%

Q: For `CCc1nnc(N)o1`, which growth inhibition is on record?
A: -2.5%

Q: For `CC(C)CNC(=O)Nc1ccccc1C(F)(F)F`, which growth inhibition is on record?
A: -4.55%

Q: For `O=[N+]([O-])c1cccc(/C=N\O)c1`, which growth inhibition is on record?
A: -7.45%

Q: For `CCOC(=O)CNC(=O)C(Cc1cnc[nH]1)NC(=O)OCc1ccccc1` (stereo not given), which growth inhibition is on record?
A: -14.6%

Q: Which growth inhibition does the source give for `Cc1cccnc1C` here?
A: 24.4%

Q: Which growth inhibition does the source give for `CCOC(=O)C(Cc1ccc(OCc2ccccc2)c(OCc2ccccc2)c1)(NC=O)C(=O)OCC` here?
A: -14.8%

Q: For `CC1(c2ccc(C(O)c3ccccc3)s2)OCCO1` (stereo not given), which growth inhibition is on record?
A: 12.9%

Q: Which growth inhibition does the source give for `CCOC(=O)c1ccc(NC(=O)c2ccc(Cl)cc2Cl)cc1` here?
A: -18.1%

Q: Which growth inhibition does the source give for `CCN(CC)CCC1CC/C(=C\c2ccc(OC)cc2)C1=O` (stereo not given) here?
A: 21.1%

Q: With `O=C(N/N=C\c1cccnc1)Nc1ccc(N=Nc2ccccc2)cc1` as the compound, how does the growth inhibition read?
A: -9.2%

Q: With `CCCCCC(=O)Nc1cc(N)cc(C(=O)O)c1` as the compound, how does the growth inhibition read?
A: -9.6%

Q: Which growth inhibition does the source give for `COc1ccc(/C=C2\CCC(CCN(C)C)(C3=CCCC3)C2=O)cc1` (stereo not given) here?
A: 18.1%

Q: For `COC(=O)c1cc(OC)c2cccnc2c1Nc1ccccc1`, which growth inhibition is on record?
A: 0.6%

Q: Which growth inhibition does the source give for `N#CCC(=O)N1CCCC1` here?
A: -8.6%

Q: With `CC1(C2(C)Nc3ccccc3O2)Nc2ccccc2O1` (stereo not given) as the compound, how does the growth inhibition read?
A: -36.8%

Q: With `S=c1ncnc2cc3[nH][nH]cc3cc12` as the compound, how does the growth inhibition read?
A: -33.5%

Q: Which growth inhibition does the source give for `CCOc1cc2c(cc1C(C)c1ccc(OCc3ccccc3)c(OC)c1)OCO2` (stereo not given) here?
A: 11.7%

Q: With `CC1=C(C(=O)Nc2ccc([N+](=O)[O-])cc2)C(c2ccco2)C(C(=O)Nc2ccc([N+](=O)[O-])cc2)=C(C)N1` as the compound, how does the growth inhibition read?
A: 38.2%
